Data: the supplement of paper PMC11732987, “Enantioselective OTUD7B fragment discovery through chemoproteomics screening and high-throughput optimisation” (Communications Chemistry, 2025)

Key:
Experiment in all cases: log2 ratio of Biotin-Ahx-Ub-VS probe labelling (fragment/DMSO); higher = less target engagement (more negative = stronger competition), active = hit call of the paper (q ≤ 0.05, log2 ratio ≤ -1)
Conditions in all cases: compound concentration: 200 uM; treatment time: 3 h
ALG13 = target: T1, ALG13 (UniProt Q9NP73)
T1 sequence (whole entry): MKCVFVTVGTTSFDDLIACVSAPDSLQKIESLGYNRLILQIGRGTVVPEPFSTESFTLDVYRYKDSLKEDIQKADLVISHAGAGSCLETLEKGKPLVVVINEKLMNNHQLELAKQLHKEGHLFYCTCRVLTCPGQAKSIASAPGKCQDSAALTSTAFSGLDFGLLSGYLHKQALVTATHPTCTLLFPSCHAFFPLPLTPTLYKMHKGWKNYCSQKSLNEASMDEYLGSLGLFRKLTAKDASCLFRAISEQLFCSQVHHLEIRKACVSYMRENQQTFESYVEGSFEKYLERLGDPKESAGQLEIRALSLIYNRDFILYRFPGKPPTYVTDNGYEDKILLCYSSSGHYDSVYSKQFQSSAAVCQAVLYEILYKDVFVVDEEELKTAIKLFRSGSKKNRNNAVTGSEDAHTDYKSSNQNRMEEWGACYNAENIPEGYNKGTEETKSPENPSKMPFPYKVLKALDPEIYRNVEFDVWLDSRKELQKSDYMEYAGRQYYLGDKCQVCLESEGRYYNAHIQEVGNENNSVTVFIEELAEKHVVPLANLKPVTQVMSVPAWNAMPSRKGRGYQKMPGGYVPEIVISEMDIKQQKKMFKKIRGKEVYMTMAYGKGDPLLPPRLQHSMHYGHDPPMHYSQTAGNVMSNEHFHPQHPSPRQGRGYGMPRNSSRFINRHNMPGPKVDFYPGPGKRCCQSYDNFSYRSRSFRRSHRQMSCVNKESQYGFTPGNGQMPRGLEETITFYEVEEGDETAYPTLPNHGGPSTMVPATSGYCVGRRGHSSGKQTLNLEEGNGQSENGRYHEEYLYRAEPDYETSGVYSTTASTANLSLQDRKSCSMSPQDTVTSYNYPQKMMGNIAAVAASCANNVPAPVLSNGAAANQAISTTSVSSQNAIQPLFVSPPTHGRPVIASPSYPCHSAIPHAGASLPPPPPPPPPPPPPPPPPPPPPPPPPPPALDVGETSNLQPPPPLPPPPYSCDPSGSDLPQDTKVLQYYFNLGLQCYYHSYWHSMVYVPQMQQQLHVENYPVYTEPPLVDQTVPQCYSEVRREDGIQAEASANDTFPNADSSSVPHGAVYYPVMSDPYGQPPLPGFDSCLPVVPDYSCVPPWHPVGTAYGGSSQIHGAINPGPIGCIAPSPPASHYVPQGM
Outline: (§1)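 The table lists average log2 ratios of fragment over vehicle, from an unpaired t-test on global-median-normalised Spectronaut label-free quantities. Proteins with ≥2 unique peptides were used. Samples were HEK293T lysate (495 µg) treated in triplicate with fragment at 200 µM or vehicle for 3 h, then with Biotin-Ahx-Ub-VS (0.5 µM final) for 1 h, with labelled DUBs NeutrAvidin-enriched and run by diaPASEF LC-MS/MS.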

ATXN3 = ATXN3 (UniProt P54252)
ATXN3, sequence (P54252 whole entry): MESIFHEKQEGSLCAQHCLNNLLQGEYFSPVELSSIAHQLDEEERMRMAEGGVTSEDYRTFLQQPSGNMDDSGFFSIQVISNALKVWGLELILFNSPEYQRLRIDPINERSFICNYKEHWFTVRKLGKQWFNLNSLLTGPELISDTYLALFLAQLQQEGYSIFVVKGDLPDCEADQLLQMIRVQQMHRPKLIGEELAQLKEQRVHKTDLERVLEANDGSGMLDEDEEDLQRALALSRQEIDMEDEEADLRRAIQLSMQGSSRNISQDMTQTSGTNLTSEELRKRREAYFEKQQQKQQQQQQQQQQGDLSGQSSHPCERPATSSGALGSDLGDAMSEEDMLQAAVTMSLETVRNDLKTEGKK
Outline: as §1

BAP1 = target: T2, BAP1 (UniProt Q92560)
T2 sequence (whole entry): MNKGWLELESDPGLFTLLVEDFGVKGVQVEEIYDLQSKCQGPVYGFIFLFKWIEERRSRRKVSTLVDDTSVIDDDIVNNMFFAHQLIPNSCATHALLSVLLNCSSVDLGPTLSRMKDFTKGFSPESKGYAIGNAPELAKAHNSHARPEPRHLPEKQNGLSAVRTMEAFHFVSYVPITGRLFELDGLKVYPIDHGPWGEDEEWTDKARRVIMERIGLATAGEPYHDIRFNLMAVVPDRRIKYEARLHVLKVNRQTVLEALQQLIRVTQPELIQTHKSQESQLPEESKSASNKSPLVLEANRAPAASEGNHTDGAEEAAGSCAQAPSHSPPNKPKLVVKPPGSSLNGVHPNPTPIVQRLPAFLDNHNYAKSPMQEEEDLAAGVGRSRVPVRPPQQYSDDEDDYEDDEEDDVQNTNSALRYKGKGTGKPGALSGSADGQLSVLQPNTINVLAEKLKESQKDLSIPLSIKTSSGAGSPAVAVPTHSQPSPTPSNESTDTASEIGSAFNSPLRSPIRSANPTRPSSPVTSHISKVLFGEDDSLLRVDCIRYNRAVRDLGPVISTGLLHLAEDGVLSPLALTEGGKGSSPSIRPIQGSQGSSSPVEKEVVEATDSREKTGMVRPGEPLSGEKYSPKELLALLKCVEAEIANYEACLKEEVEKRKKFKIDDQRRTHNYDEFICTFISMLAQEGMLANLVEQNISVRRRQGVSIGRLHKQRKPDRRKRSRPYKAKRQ
Outline: as §1

EIF3F = EIF3F (UniProt O00303)
EIF3F, sequence (O00303 whole entry): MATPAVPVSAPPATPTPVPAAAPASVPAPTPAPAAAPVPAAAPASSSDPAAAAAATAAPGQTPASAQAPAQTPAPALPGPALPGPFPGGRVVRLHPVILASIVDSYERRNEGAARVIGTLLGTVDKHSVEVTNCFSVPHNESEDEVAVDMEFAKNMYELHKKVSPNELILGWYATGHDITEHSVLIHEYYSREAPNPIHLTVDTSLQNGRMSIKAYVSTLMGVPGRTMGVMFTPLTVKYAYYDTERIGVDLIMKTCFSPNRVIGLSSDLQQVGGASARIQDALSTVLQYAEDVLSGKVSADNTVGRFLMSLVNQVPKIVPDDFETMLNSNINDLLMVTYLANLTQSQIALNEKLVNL
Outline: as §1

EIF3H = EIF3H (UniProt O15372)
EIF3H, sequence (O15372 whole entry): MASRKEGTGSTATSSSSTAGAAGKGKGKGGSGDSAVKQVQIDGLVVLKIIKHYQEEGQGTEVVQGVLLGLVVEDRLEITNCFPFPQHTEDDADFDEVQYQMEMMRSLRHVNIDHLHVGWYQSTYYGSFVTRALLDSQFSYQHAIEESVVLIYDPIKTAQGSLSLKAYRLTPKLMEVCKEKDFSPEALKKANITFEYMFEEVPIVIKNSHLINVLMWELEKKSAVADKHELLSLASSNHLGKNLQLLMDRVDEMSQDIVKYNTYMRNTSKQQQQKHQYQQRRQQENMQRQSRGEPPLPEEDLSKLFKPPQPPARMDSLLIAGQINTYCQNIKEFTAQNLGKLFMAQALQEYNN
Outline: as §1

FAM105A = target: T3, FAM105A (UniProt Q9NUU6)
T3 sequence (whole entry): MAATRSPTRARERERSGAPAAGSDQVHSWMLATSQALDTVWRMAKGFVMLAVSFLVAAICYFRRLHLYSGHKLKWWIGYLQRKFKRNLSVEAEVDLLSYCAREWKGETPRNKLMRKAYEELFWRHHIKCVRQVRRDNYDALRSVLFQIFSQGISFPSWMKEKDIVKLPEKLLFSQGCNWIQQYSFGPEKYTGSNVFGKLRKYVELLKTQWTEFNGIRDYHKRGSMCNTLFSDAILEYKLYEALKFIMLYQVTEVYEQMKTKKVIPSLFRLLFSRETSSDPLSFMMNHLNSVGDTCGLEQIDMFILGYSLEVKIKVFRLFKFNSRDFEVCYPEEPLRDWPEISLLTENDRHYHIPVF
Outline: as §1

OTUB1 = OTUB1 (UniProt Q96FW1)
OTUB1, sequence (Q96FW1 whole entry): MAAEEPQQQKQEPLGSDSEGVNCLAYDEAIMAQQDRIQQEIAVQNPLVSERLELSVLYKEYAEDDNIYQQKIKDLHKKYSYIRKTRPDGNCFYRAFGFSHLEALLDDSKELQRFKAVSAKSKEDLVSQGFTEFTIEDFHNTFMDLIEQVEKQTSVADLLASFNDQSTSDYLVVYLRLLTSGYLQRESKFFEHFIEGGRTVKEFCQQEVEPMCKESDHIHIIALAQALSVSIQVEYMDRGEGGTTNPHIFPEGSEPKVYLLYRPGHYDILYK
Outline: as §1

OTUD4 = target: T4, OTUD4 (UniProt Q01804)
T4 sequence (whole entry): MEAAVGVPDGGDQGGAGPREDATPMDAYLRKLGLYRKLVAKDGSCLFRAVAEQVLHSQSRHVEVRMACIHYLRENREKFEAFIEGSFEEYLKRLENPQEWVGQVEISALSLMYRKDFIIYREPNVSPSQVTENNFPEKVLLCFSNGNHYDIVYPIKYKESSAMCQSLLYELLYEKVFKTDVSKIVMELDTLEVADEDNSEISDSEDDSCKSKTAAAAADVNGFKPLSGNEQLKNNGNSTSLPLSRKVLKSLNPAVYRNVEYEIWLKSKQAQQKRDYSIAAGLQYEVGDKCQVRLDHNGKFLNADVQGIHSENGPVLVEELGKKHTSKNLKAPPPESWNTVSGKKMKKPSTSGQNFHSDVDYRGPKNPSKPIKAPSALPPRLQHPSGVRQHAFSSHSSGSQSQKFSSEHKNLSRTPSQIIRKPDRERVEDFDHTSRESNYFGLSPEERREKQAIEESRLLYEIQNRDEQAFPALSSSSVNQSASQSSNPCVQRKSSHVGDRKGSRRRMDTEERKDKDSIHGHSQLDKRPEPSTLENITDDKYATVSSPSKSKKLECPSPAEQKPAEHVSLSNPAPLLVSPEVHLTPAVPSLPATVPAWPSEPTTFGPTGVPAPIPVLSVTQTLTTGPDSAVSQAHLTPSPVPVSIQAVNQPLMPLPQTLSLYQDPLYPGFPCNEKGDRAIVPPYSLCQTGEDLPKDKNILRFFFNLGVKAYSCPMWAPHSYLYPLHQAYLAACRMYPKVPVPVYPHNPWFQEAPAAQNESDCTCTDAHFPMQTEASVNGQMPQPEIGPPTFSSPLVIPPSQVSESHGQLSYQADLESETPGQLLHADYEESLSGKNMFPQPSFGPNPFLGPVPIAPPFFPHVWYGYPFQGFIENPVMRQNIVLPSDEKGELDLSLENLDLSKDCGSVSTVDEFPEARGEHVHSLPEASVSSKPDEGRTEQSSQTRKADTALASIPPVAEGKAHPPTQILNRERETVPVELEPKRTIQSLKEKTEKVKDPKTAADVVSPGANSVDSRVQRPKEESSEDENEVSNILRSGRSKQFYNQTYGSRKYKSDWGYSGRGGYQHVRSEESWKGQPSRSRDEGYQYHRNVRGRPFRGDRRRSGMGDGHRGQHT
Outline: as §1

OTUD5 = target: T5, OTUD5 (UniProt Q96G74)
T5 sequence (whole entry): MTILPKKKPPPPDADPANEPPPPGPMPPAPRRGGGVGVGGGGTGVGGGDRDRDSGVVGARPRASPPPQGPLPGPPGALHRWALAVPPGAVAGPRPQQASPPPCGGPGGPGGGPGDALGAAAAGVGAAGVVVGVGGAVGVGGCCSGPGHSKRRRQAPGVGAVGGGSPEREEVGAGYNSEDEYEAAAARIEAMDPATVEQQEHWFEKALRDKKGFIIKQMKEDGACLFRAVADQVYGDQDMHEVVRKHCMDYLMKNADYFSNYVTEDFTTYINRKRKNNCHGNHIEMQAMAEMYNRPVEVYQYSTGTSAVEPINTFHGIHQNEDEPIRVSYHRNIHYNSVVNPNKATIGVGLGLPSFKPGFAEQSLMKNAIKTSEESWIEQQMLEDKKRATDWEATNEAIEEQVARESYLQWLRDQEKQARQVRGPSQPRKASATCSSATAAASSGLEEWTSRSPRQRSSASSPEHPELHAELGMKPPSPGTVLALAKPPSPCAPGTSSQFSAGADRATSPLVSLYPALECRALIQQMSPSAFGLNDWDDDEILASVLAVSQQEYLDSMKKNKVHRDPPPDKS
Outline: as §1

Measured: log2 ratio of Biotin-Ahx-Ub-VS probe labelling

Cl.Cn1c(CNC(=O)CCl)nc2cccnc21
active: BAP1 -1.32
inactive: ALG13 0.0884 | ATXN3 -0.424 | EIF3F -0.0906 | EIF3H 0.0923 | FAM105A -0.0642 | OTUB1 -0.136 | OTUD4 -0.388 | OTUD5 -0.323
